According to PubChem BioAssay (NCATS):
Records with an inconclusive call do not appear. Activity calls are given as the source filed them. Unless noted, the call rests on the fitted dose curve; in most records, active means well fitted curve in the direction sought with a large enough effect; inconclusive means small, poorly fitted or top-dose-only effect, or another doubt; inactive means no such curve, though single readings can be large; an effect the other way counts as inactive or inconclusive.

Experiments:
[1] = Quantitative High-Throughput drug screen in 47 multiple myeloma cell lines against the NCATS MIPE library collection: OPM1_PLB cell viability assay (AID 1918989); further: nearly all actives have a fitted effect of over 40% in size
Outline: (§1)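 Cells were exposed to library compounds for 48 hours, after which ATP was measured by CellTiter-Glo. Signal was taken as median relative luminescence units.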

[2] = Quantitative High-Throughput drug screen in 47 multiple myeloma cell lines against the NCATS MIPE library collection: SKMM1_PLB cell viability assay (AID 1919863); details: SKMM1 myeloma viability, CellTiter-Glo ATP, 48 h; viability: stronger effect = lower value; further: nearly all actives have a fitted effect of over 35% in size
Outline: as §1

[3] = Quantitative High-Throughput drug screen in 47 multiple myeloma cell lines against the NCATS MIPE library collection: U266_ATCC cell viability assay (AID 1919864); further: nearly all actives have a fitted effect of over 35% in size; further: potency means the concentration at half of the fitted maximal effect
Outline: as §1

[4] = Quantitative High-Throughput drug screen in 47 multiple myeloma cell lines against the NCATS MIPE library collection: VP6_DJ cell viability assay (AID 1919867); further: nearly all actives have a fitted effect of over 40% in size
Outline: as §1

[5] = Quantitative High-Throughput drug screen in 47 multiple myeloma cell lines against the NCATS MIPE library collection: UTMC2_PLB cell viability assay (AID 1919868); further: nearly all actives have a fitted effect of over 55% in size; further: potency means the concentration at half of the fitted maximal effect
Outline: as §1

[6] = Quantitative High-Throughput drug screen in 47 multiple myeloma cell lines against the NCATS MIPE library collection: PCM6_Riken cell viability assay (AID 1919870); further: nearly all actives have a fitted effect of over 30% in size; further: potency means the concentration at half of the fitted maximal effect
Outline: as §1

[7] = Quantitative High-Throughput drug screen in 47 multiple myeloma cell lines against the NCATS MIPE library collection: RPMI8226_ATCC cell viability assay (AID 1919871); further: nearly all actives have a fitted effect of over 30% in size; further: potency means the concentration at half of the fitted maximal effect
Outline: as §1

[8] = Quantitative High-Throughput drug screen in 47 multiple myeloma cell lines against the NCATS MIPE library collection: OPM2_DSMZ cell viability assay (AID 1919872); further: nearly all actives have a fitted effect of over 30% in size
Outline: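 Myeloma cell lines, 500 cells per well, exposed to MIPE 4.0 library compounds for 48 h at 37C, 5% CO2. Viability from ATP by CellTiter-Glo luminescence; normalised to DMSO (100%) and media-only (0%) wells.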

[9] = Quantitative High-Throughput drug screen in 47 multiple myeloma cell lines against the NCATS MIPE library collection: KMS11_JCRBsus cell viability assay (AID 1919873); further: nearly all actives have a fitted effect of over 50% in size
Outline: as §1

[10] = Quantitative High-Throughput drug screen in 47 multiple myeloma cell lines against the NCATS MIPE library collection: KMS28BM_JCRB cell viability assay (AID 1919874); further: nearly all actives have a fitted effect of over 35% in size
Outline: as §1

[11] = qHTS drug screen for cell cycle checkpoint inhibitors in PARPi-resistant BRCA-mutant ovarian cancer cell lines. (AID 1963452; calls by dose curve; further: potency means the concentration at half of the fitted maximal effect); details: PEO1/OlaR viability, CellTiter-Glo luminescence, 96 h; for Z-AUC: stronger effect = lower value
Outline: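 PEO1, PEO4 and PEO1/OlaR ovarian cancer cells, 600 per well, exposed 96 h at 37C to a dilution series. Viability read by CellTiter-Glo luminescence, normalized to DMSO and empty wells; activity summarized as Z-AUC.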

[12] = qHTS for identification of novel therapeutic agents for treatment of microphthalmiaassociated transcription factor (MiT) renal cell carcinoma (RCC) (AID 1963991); details: CellTiter-Glo, 48 h, stronger effect = lower value
Outline: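 Three TFE3-fusion RCC lines (UOK109, UOK124, UOK145), 500 cells/well in complete medium, were treated with MIPE 4.0 compounds for 48 hours at 37 C. Viability was by CellTiter-Glo luminescence, normalized to DMSO (100%) and empty wells (0%); curves fitted over 11 concentrations.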

[13] = qHTS profiling for inhibitors of Plasmodium falciparum proliferation (AID 504749); further: potency means the concentration at half of the fitted maximal effect;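 on activity, negative = inhibition: 0% = DMSO vehicle and full inhibition = artemisinin control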; on all read-outs here: nearly all actives have a fitted effect of over 60% in size; details: P. falciparum in erythrocytes, SYBR Green DNA, 72 h; for activity, negative = inhibition: at 28.7 µM (top of the series)
Outline: (§2)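 Each compound contacts P. falciparum-infected red blood cells for 72 h at 37 C; lysis buffer (Tris, EDTA, saponin, Triton X, SYBR Green I) is added and fluorescence measured next morning; values normalized to controls.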

3D7 = experiment: as above; details: P. falciparum in erythrocytes, SYBR Green DNA, 72 h; series mostly up to 28.7 µM
Outline: as §2

7G8 = experiment: as above; details: P. falciparum in erythrocytes, SYBR Green DNA, 72 h; series mostly up to 28.7 µM
Outline: as §2

[14] = target: Cytochrome P450 3A4 (Homo sapiens) (UniProt P08684); experiment: qHTS for inhibitors of CYP3A4 against the NCATS DSHEA and TCM libraries (AID 1919971);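 further: on the % scale 0 is the no-effect control and ±100 the full control effect; inhibition lowers luminescence from luciferin made by CYP3A4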
Outline: (§3)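 Each CYP isoform and its pro-luciferin substrate, at isoform-specific final concentrations, were preincubated 15 min at RT with substances. NADPH regeneration solution (1x) started a 30-45 min reaction, and P450-Glo luminescence was read.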

[15] = target: Cytochrome P450 2D6 (Homo sapiens) (UniProt P10635); experiment: qHTS for inhibitors of CYP2D6 against the NCATS DSHEA and TCM libraries (AID 1919972); further: on the % scale 0 is the no-effect control and ±100 the full control effect
Outline: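 CYP2D6 enzyme with pro-luciferin substrate in manufacturer buffer (typically 100 mM KPO4), preincubated 15 min RT with substances (most at 19.5 nM upward); NADPH regeneration system (1x) started 30–45 min RT reaction; P450-Glo luminescence read after 30 min; quinidine as intraplate control.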

[16] = target: Cytochrome P450 2C9 (Homo sapiens) (UniProt P11712); experiment: qHTS for inhibitors of CYP2C9 against the NCATS DSHEA and TCM libraries (AID 1919973);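 further: luminogenic pro-luciferin CYP2C9 substrate turned into luciferin with NADPH regeneration; on the % scale 0 is the no-effect control and ±100 the full control effect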
Outline: as §3

[17] = target: Cytochrome P450 2C19 (Homo sapiens) (UniProt P33261); experiment: qHTS for inhibitors of CYP2C19 against the NCATS DSHEA and TCM libraries (AID 1919974);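 further: luminescence from luciferin released by CYP2C19 oxidation of a pro-luciferin substrate; on the % scale 0 is the no-effect control and ±100 the full control effect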
Outline: as §3

[18] = target: Cytochrome P450 1A2 (Homo sapiens) (UniProt P05177); experiment: qHTS for inhibitors of CYPIA2 against the NCATS DSHEA and TCM libraries (AID 1919976); further: on the % scale 0 is the no-effect control and ±100 the full control effect
Outline: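 Reaction started with 1x NADPH regeneration solution and run 30-45 min, room temperature, protected from light, after compounds sat 15 min with CYP1A2 and pro-luciferin substrate. P450-Glo detection gave luminescence; furafylline served as control.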

[19] = measured here: PEO1 parental Z-AUC
[20] = TFE3-RCC UOK109 viability, measured here: UOK109 Z-AUC
[21] = TFE3-RCC viability, measured here: UOK124 Z-AUC
[22] = TFE3-RCC viability, measured here: UOK145 Z-AUC

Cytochrome P450 1A2 (Homo sapiens), sequence (P05177 whole entry, looked up): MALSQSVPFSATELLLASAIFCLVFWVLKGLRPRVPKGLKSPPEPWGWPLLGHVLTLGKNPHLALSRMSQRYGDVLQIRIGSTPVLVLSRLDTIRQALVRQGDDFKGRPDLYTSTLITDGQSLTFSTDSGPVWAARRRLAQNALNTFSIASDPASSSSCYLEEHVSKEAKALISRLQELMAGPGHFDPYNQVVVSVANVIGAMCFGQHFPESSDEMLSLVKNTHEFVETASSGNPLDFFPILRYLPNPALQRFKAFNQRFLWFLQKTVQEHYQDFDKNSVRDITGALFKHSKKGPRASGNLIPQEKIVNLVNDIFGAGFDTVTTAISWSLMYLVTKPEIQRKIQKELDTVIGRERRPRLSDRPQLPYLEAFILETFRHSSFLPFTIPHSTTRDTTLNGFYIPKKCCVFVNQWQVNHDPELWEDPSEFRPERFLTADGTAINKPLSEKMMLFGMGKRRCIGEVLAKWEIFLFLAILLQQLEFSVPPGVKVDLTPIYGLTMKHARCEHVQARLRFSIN
Cytochrome P450 2D6 (Homo sapiens), sequence (P10635 whole entry, looked up): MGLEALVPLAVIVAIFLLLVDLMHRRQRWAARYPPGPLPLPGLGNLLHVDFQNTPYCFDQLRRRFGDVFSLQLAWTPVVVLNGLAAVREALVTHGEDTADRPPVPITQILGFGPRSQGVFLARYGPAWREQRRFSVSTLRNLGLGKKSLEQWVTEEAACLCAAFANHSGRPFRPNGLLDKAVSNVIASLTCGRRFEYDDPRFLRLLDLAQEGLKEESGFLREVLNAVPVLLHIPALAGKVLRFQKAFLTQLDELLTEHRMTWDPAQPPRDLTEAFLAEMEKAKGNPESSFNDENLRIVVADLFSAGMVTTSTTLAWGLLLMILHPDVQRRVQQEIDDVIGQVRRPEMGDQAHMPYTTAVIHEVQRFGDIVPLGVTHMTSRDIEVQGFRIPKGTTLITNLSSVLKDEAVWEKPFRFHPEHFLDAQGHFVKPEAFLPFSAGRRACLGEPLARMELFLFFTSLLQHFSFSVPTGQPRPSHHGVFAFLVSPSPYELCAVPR
Cytochrome P450 2C9 (Homo sapiens), sequence (P11712 whole entry, looked up): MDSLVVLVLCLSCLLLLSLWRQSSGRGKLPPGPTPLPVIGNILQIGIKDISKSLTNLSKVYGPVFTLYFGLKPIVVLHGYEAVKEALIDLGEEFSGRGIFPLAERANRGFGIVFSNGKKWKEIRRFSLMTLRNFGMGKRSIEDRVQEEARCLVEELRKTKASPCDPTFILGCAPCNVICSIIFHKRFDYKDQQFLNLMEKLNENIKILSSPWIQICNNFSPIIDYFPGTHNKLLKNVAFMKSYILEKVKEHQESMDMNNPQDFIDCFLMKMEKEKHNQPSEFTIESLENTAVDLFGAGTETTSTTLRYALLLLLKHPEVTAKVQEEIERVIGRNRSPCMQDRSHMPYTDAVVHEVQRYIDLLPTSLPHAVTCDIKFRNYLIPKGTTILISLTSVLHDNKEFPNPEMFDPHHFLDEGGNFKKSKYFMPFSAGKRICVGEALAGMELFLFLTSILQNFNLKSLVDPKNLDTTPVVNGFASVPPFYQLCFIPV
Cytochrome P450 3A4 (Homo sapiens), sequence (P08684 whole entry, looked up, canonical isoform): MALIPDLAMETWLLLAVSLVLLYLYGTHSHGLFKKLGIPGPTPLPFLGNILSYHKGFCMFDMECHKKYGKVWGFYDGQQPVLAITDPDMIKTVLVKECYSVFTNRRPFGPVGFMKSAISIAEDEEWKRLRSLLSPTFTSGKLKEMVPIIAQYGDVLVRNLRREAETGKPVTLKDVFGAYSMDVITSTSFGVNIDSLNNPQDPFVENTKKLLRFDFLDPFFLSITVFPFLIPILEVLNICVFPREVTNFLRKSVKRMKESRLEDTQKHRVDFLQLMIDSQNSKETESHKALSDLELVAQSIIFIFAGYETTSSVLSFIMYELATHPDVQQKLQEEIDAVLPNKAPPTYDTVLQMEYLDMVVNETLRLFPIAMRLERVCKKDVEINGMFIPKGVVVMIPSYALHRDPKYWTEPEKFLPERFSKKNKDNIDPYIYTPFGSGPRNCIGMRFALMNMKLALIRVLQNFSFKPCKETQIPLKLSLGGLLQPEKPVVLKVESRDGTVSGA
Cytochrome P450 2C19 (Homo sapiens), sequence (P33261 whole entry, looked up): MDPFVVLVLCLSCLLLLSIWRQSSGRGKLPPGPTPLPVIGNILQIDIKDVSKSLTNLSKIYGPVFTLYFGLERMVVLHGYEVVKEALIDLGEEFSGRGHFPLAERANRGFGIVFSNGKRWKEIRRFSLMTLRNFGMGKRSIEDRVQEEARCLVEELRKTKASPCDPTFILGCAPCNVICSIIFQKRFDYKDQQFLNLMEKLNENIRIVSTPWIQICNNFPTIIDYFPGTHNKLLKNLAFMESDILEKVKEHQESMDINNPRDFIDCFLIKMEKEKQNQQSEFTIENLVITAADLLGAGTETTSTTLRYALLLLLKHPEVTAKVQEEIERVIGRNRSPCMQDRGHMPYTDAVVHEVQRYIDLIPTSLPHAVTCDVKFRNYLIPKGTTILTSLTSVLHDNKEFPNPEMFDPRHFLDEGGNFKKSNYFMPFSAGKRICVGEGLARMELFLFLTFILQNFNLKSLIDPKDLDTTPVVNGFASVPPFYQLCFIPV

For CC(C)c1cccc(C(C)C)c1O, the Potency [1] was “inactive”, the viability [2] was 119% (inactive) and the Potency [3] was “inactive”. For the same compound, the Potency [4] was “inactive”, the Potency [5] was “inactive” and the Potency [6] was “inactive”. The Potency [7] was “inactive”, the outcome [8] was “inactive” and the Potency [9] was “inactive”. The outcome [10] was “inactive”, the Z-AUC [11] was 0.183 (inactive) and the Z-AUC [11, 19] was 0.696. For the same compound, the Z-AUC ([11]; measured here: PEO4 Z-AUC) was 0.584, the z-score [12, 20] was -1.1 and the z-score [12, 21] was 0.663. The z-score [12, 22] was 0.666, the activity, negative = inhibition ([13]; parasite line A) was 13.6% (inactive) and the activity, negative = inhibition ([13]; parasite line B) was 4.13% (inactive). For the same compound, the Potency (3D7) was “inactive” and the Potency (7G8) was “inactive”.

With C=C(C)[C@H]1CN[C@H](C(=O)O)[C@H]1CC(=O)O the activity, negative = inhibition ([13]; parasite line A) was 3.91% (inactive), the activity, negative = inhibition ([13]; parasite line B) was 11.4% (inactive) and the Potency (3D7) was “inactive”.

With NC(=O)c1cc([N+](=O)[O-])cc([N+](=O)[O-])c1 the activity, negative = inhibition ([13]; parasite line B) was -21.3% (inactive) and the Potency ([13]; parasite line A) was 7.94 µM (active).

With CCCCCCCCCCCCCCCCCC(=O)O the outcome [14] was “inactive”, the outcome [15] was “inactive” and the outcome [16] was “inactive”. For the same compound, the outcome [17] was “inactive” and the outcome [18] was “inactive”.

For CC(NC(C)(C)C)C(=O)c1cccc(Cl)c1 (stereo not drawn), the viability [2] was 112% (inactive), the Potency [6] was “inactive” and the Potency [7] was 20.9 µM (active). The outcome [8] was “inactive”, the outcome [10] was “inactive” and the Z-AUC [11] was -0.176 (inactive). The Z-AUC [11, 19] was 0.0369, the Z-AUC ([11]; measured here: PEO4 Z-AUC) was 1.02 and the z-score [12, 20] was 0.679. It also gave a z-score [12, 21] of 0.615 and a z-score [12, 22] of 0.622.

With CCC1(c2ccc(N)cc2)CCC(=O)NC1=O (stereo not drawn) the Potency [1] was “inactive”, the Potency [3] was 1.32 µM (active) and the Potency [5] was “inactive”. The Potency [7] was “inactive”, the outcome [8] was “inactive” and the outcome [10] was “inactive”. For the same compound, the Z-AUC [11] was 1.39 (inactive), the Z-AUC [11, 19] was 0.942 and the Z-AUC ([11]; measured here: PEO4 Z-AUC) was 1.02.

With O=C(O)CCCc1ccc(N(CCCl)CCCl)cc1 the Potency [3] was “inactive”, the Potency [5] was 18.7 µM (active) and the Potency [6] was 16.6 µM (active). For the same compound, the outcome [8] was “inactive”, the Potency [9] was “inactive” and the Z-AUC [11] was 0.915 (inactive). For the same compound, the Z-AUC [11, 19] was 0.822, the Z-AUC ([11]; measured here: PEO4 Z-AUC) was 1.2 and the activity, negative = inhibition ([13]; parasite line A) was -9.59% (inactive). The activity, negative = inhibition ([13]; parasite line B) was 1.97% (inactive) and the Potency (3D7) was “inactive”.

For CCOP(=S)(OCC)Oc1ccc2c(C)c(Cl)c(=O)oc2c1, the activity, negative = inhibition ([13]; parasite line B) was -25.9% (inactive).

In the case of COc1cccc2c1C(=O)c1c(O)c3c(c(O)c1C2=O)C[C@@](O)(C(=O)CO)CC3OC1CC(N2CCOC(OC)C2)C(O)C(C)O1 (stereo partly drawn), the Potency [11] is reported as 0.0078 µM (active), the Z-AUC [11, 19] is reported as -3.26 and the Z-AUC ([11]; measured here: PEO4 Z-AUC) is reported as -2.98.

With CN1C(=O)CC(=O)N(c2ccccc2)c2cc(Cl)ccc21 the activity, negative = inhibition ([13]; parasite line A) was 1.1% (inactive), the activity, negative = inhibition ([13]; parasite line B) was -1.48% (inactive) and the Potency (3D7) was “inactive”. For the same compound, the Potency (7G8) was “inactive”.

For Cc1nnc2n1-c1ccc(Cl)cc1C(c1ccccc1)=NC2, the activity, negative = inhibition ([13]; parasite line A) was -6.67% (inactive) and the activity, negative = inhibition ([13]; parasite line B) was 6.11% (inactive).

For O=C1c2ccccc2C(=O)C1C(=O)C(c1ccccc1)c1ccccc1, the activity, negative = inhibition ([13]; parasite line A) was 4.21% (inactive) and the activity, negative = inhibition ([13]; parasite line B) was -28% (inactive).

In the case of CN1C(=O)COc2c(C(=O)NC3CN4CCC3CC4)cc(Cl)cc21 (stereo not drawn), the Potency [1] is reported as “inactive”, the viability [2] is reported as 152% (inactive) and the Potency [3] is reported as “inactive”. For the same compound, the Potency [4] was “inactive”, the Potency [6] was “inactive” and the Potency [7] was “inactive”. For the same compound, the outcome [8] was “inactive”, the Z-AUC [11] was -0.165 (inactive) and the Z-AUC [11, 19] was -0.0882. For the same compound, the Z-AUC ([11]; measured here: PEO4 Z-AUC) was 0.485, the activity, negative = inhibition ([13]; parasite line A) was 7.89% (inactive) and the activity, negative = inhibition ([13]; parasite line B) was 7.46% (inactive). The Potency (3D7) was “inactive”.

With C[C@]12Cc3cn[nH]c3C[C@@H]1CC[C@@H]1[C@@H]2CC[C@@]2(C)[C@H]1CC[C@]2(C)O the Z-AUC [11] was 1.25 (inactive), the Z-AUC [11, 19] was 0.915 and the Z-AUC ([11]; measured here: PEO4 Z-AUC) was 1.64.

In the case of CC(C)=CC1C(C(=O)OCN2C(=O)C3=C(CCCC3)C2=O)C1(C)C (stereo not drawn), the activity, negative = inhibition ([13]; parasite line A) is reported as 4.58% (inactive), the activity, negative = inhibition ([13]; parasite line B) is reported as 1.1% (inactive) and the Potency (3D7) is reported as “inactive”. For the same compound, the Potency (7G8) was “inactive”.
